High-throughput results (PubChem BioAssay)
Coupling enz = qHTS Assay for Inhibitors of Fructose-1,6-bisphosphate Aldolase from Giardia Lamblia: Coupling assay counterscreen. coupling enzyme system counterscreen, AmpLite Red fluorescence. activity change, negative = inhibition, % at 58.2 µM, hits read low. actives 0.67% (n = 290,000); in the data active = activity change below about -30%
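Counterscreen lacking aldolase: glyceraldehyde-3-phosphate coupling-enzyme reagent preincubated 10 min at RT with compound (at 57.5 uM final), then substrate/coupling system with AmpLite Red added; fluorescence read at 525/598 nm after 20 min RT.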
Tau fibril FP = qHTS for Inhibitors of Tau Fibril Formation, Fluorescence Polarization; Potency, µM (titrated, usually from 57.7 µM), without a hit: top-dose activity, negative = inhibition, usual class: inhibitors; Microtubule-associated protein tau (Homo sapiens), P10636; K18 P301L tau heparin fibrillization, Alexa594 FP, 6 h; actives 0.39% (n = 280,000); note: potency is the fitted concentration of half-maximal effect; nearly all actives have a fitted effect of over 55% in size
Target sequence (P10636 561-689 P618L limits assumed): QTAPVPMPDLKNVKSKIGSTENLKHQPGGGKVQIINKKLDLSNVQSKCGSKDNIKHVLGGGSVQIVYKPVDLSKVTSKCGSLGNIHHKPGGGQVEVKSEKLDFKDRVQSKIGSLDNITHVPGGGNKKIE
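Quantitative HTS format: compounds meet 15 uM recombinant K18 P301L tau and Alexa 594-tau tracer in 100 mM sodium acetate pH 7; 20 uM heparin triggers fibrillization at 37 C over 6 hr; FP gives the signal.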
Sfp PPTase inh = qHTS Assay for Inhibitors of Bacillus subtilis Sfp phosphopantetheinyl transferase (PPTase). Biochemical Sfp PPTase activity, qHTS. actives 3.5% (n = 310,000). Potency, µM, inactives show largest response in the series, negative = inhibition, actives largely listed as inhibitors. 4'-phosphopantetheinyl transferase ffp (Bacillus subtilis), Q9F4F7;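 note: the enzyme is Sfp with the accession as filed and its product quenches rhodamine fluorescence; potency is the fitted concentration of half-maximal effect; 0% = enzyme reaction without inhibitor and -100% = no enzyme wells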
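Step 1, compound plus 15 nM Sfp-PPTase, 15 min, room temperature. Step 2, add rhodamine-CoA (5 uM) and BHQ-2-YbbR (12.5 uM). Step 3, read 525/598 nm fluorescence at 0 and 30 min.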
G9a block = qHTS Assay for Inhibitors of Histone Lysine Methyltransferase G9a; actives 8.8% (n = 350,000); Potency, µM (highest dose often 102 µM), inactives show at the top dose activity, negative = inhibition, actives largely listed as inhibitors; G9a H3K9 monomethylation, AlphaScreen, 2 h; note: potency is the fitted concentration of half-maximal effect; nearly all actives have a fitted effect of over 75% in size
Target sequence (Q96KQ7 913-1193 limits assumed): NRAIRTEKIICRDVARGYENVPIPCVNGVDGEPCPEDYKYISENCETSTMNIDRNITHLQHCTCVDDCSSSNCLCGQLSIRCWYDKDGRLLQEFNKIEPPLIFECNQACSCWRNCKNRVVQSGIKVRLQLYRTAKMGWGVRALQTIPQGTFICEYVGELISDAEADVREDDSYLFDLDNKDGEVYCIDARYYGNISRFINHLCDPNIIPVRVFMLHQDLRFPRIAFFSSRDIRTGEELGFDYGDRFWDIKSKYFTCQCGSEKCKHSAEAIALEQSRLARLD
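AlphaScreen detection with an anti-monomethyl H3K9 antibody quantified product after a 2 h room-temperature reaction containing 500 nM biotinylated H3K9 peptide, 20 µM SAM and 20 nM enzyme, which had been preincubated 15 min with compound.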
Tau fibril ThT = qHTS for Inhibitors of Tau Fibril Formation, Thioflavin T Binding | actives 2.1% (n = 270,000) | Potency, µM (top dose mostly 57.4 µM), for the others: top-dose activity, negative = inhibition, hits mostly inhibitors | recombinant tau K18 P301L, heparin-induced fibrillization, ThT fluorescence | AID 1460, 2008; note: potency is the fitted concentration of half-maximal effect; nearly all actives have a fitted effect of over 55% in size
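K18 P301L tau (15 uM + 0.24 uM Alexa 594-tagged), heparin 20 uM, NaOAc pH 7, 6 h 37 C; ThT 30 uM, 1 h RT, ex 450/em 510 nm.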
Tau fluor counter = Counterscreen qHTS for Inhibitors of Tau Fibril Formation, Fluorescence Polarization | tau K18 P301L Alexa594 fluorescence, heparin fibrillization | actives 0.93% (n = 280,000) | AID 1463, 2008 | Potency, µM (highest dose often 57.7 µM), for inactives: at the top dose activity change, negative = decrease; note: potency is the fitted concentration of half-maximal effect; nearly all actives have a fitted effect of over 55% in size
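Human tau K18 P301L (15 uM unlabeled, 0.24 uM Alexa 594-labeled) in 100 mM sodium acetate pH 7 with 20 uM heparin, 6 hr at 37 C. ThT 30 uM added, 1 hr ambient; Alexa 594 FP and total fluorescence read at 555/632 nm.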
An asterisk follows results filed as active; ? = inconclusive; · = not tested or not shown; ! = not active in a repeat; [ ] = another dose, or the depositor's remark. Compounds with a hit are over-represented: about 11% of the library has one in this group of screens. Unless noted, calls come from the whole dose curve; as a rule, active = well fitted curve in the direction sought with a large enough effect; inconclusive = small, poorly fitted or top-dose-only effect, or another doubt; inactive = no such curve, though single readings can be large; an effect the other way counts as inactive or inconclusive. Unless noted, % is set by controls: 0 for no effect and ±100 for the full control effect.

SMILES	Coupling enz	Tau fibril FP	Sfp PPTase inh	G9a block	Tau fibril ThT	Tau fluor counter
O=c1c2c(C(F)(F)F)cc(C(F)(F)F)nc2[nH]n1-c1ccccc1	-18	-2%	-8%	7.9µM*	?	-24%
Oc1ccc(/C=N/n2c(COc3ccccc3)n[nH]c2=S)cc1O	-2	·	56µM*	10µM*	·	·
CN(CC(=O)NCCc1ccc(S(N)(=O)=O)cc1)Cc1ccc(Cl)cc1Cl	-1	·	5%	15%	·	·
Cc1ccc(C2SCCN2C(=O)c2ccc([N+](=O)[O-])cc2)cc1 (centres undefined)	-4	14%	-3%	?	-14%	-23%
CC(=O)c1ccc(N2CCN(S(=O)(=O)c3ccc4[nH]c5c(c4c3)CCCCC5)CC2)cc1	·	-7%	·	-31%[59 µM]	-13%	?
CC1(C)N=C(c2ccc(F)cc2)C(=O)N1CC(=O)Nc1ccccc1Cl	·	-10%	·	16%[59 µM]	0%	-6%
CC(C)(C)c1ccc(/C=N/Nc2ccc(C(=O)O)cc2)cc1	2	?	9%	1.8µM*	?	?
CCn1c(NCc2ccc(N(C)C)cc2)nc2ccccc21	3	-1%	-2%	20µM*	-3%	-3%
CCN1CCN(S(=O)(=O)Cc2ccccc2)CC1	4	-6%	1%	14%[12.7 µM]	6%	0%
O=C(O)[C@H]1CCCC[C@H]1C(=O)Nc1ccc(Nc2ccccc2)cc1	3	-8%	3%	8.9µM*	?	-24%
CN1/C(=C\C=[N+](C)c2ccccc2)C(C)(C)c2ccccc21	-1	0%	?	?	?	25%
COc1cc(/C=C(/C#N)C(=O)NC(C)c2ccccc2)cc(OC)c1O (centres undefined)	1	·	-9%	14µM*	·	·
Cc1cccc2sc(NC(=O)CCn3cccc3)nc12	0	-12%	13%	50µM*	-2%	-19%
Cc1ccccc1N=C/C=C1\N(C)c2ccccc2C1(C)C	-10	10%	8%	?	?	19%
COc1cccc(NS(=O)(=O)c2ccc3c(c2)[C@H]2C=CC[C@H]2[C@@H](c2ccccc2Cl)N3)c1	·	-5%	·	?	-3%	?
O=C(NCc1ccco1)C1CCCN(S(=O)(=O)c2ccc(-n3cnnn3)cc2)C1 (centres undefined)	1	-17%	40µM*	56µM*	?	-12%
C/C(CC(=O)Nc1ccc(N(C)C)cc1)=N\NC(=O)c1ccccc1O	1	·	1%	50µM*	·	·
CC(=O)Nc1cccc(-n2nnc(SCC(=O)N(C)c3ccccc3)n2)c1	3	-9%	18%	9%	-7%	-18%
COc1ccc(-c2nnc3sc(CCN4C(=O)c5ccccc5C4=O)nn23)cc1	6	-1%	-12%	45µM*	-6%	-2%
COC(=O)C1Sc2[nH]c(=O)sc2C(c2ccc(Cl)cc2)C1C(=O)OC (centres undefined)	10	5%	-12%	?	-5%	-11%
CCOc1ccc(NC(=O)CSc2ncc(S(=O)(=O)c3ccc(F)c(C)c3)c(=O)[nH]2)cc1	·	10%	·	-26%[59 µM]	9%	6%
COC(=O)c1ccccc1S(=O)(=O)Nc1ccc2cn[nH]c2c1	-12	?	-2%	45µM*	-12%	-11%
COc1ccc(C2=CSC3=NCCN23)cc1F	2	-2%	-10%	28µM*	-4%	-3%
